Compound activity deposited in PubChem by several laboratories.
Hits are enriched below; roughly 2.8% of the tested compounds scored in any of these assays.
p47phox inh: inhibitors of human p47phox binding; P14598; inhibition, % at 24.7 µM; 220,000 compounds, 0.53% hits; AID 1274; p47phox/p22phox peptide binding, fluorescence polarization, 2 h;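 active = inhibition above about 30%, limit read from the data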;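 note: 0% = p47phox with labelled peptide and 100% = labelled peptide alone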
Target sequence (P14598 whole entry, looked up): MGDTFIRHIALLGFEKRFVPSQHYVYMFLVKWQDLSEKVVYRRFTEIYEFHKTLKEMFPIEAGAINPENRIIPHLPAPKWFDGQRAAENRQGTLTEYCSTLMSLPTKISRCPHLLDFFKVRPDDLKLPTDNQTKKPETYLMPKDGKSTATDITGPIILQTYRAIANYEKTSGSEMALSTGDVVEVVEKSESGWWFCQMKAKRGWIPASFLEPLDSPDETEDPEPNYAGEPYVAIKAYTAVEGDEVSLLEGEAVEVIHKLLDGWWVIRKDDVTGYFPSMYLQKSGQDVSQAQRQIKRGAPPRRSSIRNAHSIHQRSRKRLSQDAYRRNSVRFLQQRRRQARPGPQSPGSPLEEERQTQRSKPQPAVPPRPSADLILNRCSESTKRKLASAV
EP2 mod: modulates human prostaglandin E2 receptor EP2 signaling | EP2-expressing cells, cAMP HTRF FRET, PGE2 co-stimulation | AID 940 | 260,000 compounds, 0.83% hits | induction, % at 25 µM | P43116;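 active = compounds whose cAMP rise, as percent of the full-agonist control response, exceeds 60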;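 note: rat C6 glioma line stably carrying human EP2 under a CMV promoter; the protocol text gives 20 µM as final concentration; 100% = response of wells given 1 µM PGE2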
Wee1 degr inh: blocks degradation of human Wee1 kinase; 220,000 compounds, 1.2% hits; reporter increase, % at 5 µM; AID 1321; P30291; HeLa Luc-Wee1K328M stability, luciferase luminescence; 100% = proteasome inhibitor MG132 effect;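 active = activation above the mean of all tested compounds plus 3 SD, set per screening run, cut at about 8.8% in these data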;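 note: cells exposed to compound for 20 h before luminescence read; 0% = DMSO alone and 100% = MG132 at 30 µM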
Furin inhibitor: inhibitors of human furin. P09958. purified furin, fluorogenic substrate cleavage. inhibition, % at 20 µM or 30 µM. 220,000 compounds, 0.061% hits; in the data active = inhibition above about 25%
HSV augment: increases HSV replication in cells. HSV replication augmentation in cells, fold increase. maximum fold increase. 220,000 compounds, 0.005% hits; in the data active = maximum fold increase above about 1.5; inconclusive = no clear call, values can overlap the other calls; tested in PC3 cells
PGE2 EP2 inh: inhibitors of human EP2 prostaglandin E2 receptor; C6 glioma cells expressing human EP2, cAMP TR-FRET; cells stimulated with saturating PGE2; AID 1422; 260,000 compounds, 0.52% hits; inhibition, % at 25 µM;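 active = percent inhibition above 40 after rounding to a whole number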;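 note: rat C6 glioma host cells with rolipram phosphodiesterase inhibitor present; the protocol text gives 20 µM as final concentration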
* marks the source's active call; other numbers are inactive results.

COC(=O)c1ccc(S(=O)(=O)N(Cc2cc3cc(C)c(C)cc3[nH]c2=O)CC2CCCO2)cc1 (centres undefined) was read as EP2 mod 10 and PGE2 EP2 inh 9.
Screening C/C(=N\Nc1cc(C(F)(F)F)ccc1Cl)c1ccccc1O returned p47phox inh -10, EP2 mod 65*, Wee1 degr inh 2, Furin inhibitor -29, HSV augment inactive and PGE2 EP2 inh 5.
O=C(N/N=C/c1ccccc1Cl)c1[nH]c2ccc(Br)cc2c1-c1ccccc1 was read as p47phox inh -15, EP2 mod 20, Wee1 degr inh 11*, Furin inhibitor 2, HSV augment inactive and PGE2 EP2 inh 12.
For COc1cc(/C=C(\C#N)C(=O)NCc2ccccc2)ccc1OCc1ccc(C(=O)O)cc1 the results were p47phox inh -16, EP2 mod -39, Wee1 degr inh 11*, Furin inhibitor -15, HSV augment inactive and PGE2 EP2 inh 14.
Screening Cn1c(=O)c(C(=O)Nc2ccccc2Br)c(O)c2ccccc21 returned EP2 mod -19 and PGE2 EP2 inh 6.
For O=C(Nc1ccc(F)cc1)N1CCC(n2nnc3cc(F)ccc32)CC1 the results were EP2 mod 15 and PGE2 EP2 inh 6.
Screening COc1ccc(Oc2nc3c(c(=O)n(C)c(=O)n3C)n2Cc2ccccc2)cc1 returned p47phox inh -9, EP2 mod 16, Wee1 degr inh 1, Furin inhibitor -11, HSV augment inactive and PGE2 EP2 inh 14.
`C=C(C)C1Cc2c(C)nn(-c3ccccc3)c2C1` (centres undefined) gave p47phox inh -9, EP2 mod 61*, Wee1 degr inh 0, Furin inhibitor -23, HSV augment inactive and PGE2 EP2 inh 11.
CCc1ccc2[nH]c(=O)c(CN(C3CCCC3)C(CC)c3nnnn3C3CCCCC3)cc2c1 (centres undefined) was read as EP2 mod 50 and PGE2 EP2 inh 5.
CCOC(=O)/C(=N/Nc1ccc(Cl)cc1)Sc1nnnn1-c1ccc(C)cc1 was read as p47phox inh -13, EP2 mod 19, Wee1 degr inh 11*, Furin inhibitor -14, HSV augment inactive and PGE2 EP2 inh 4.
Screening COc1cccc(-n2nnc3c(=O)n(Cc4ccccc4Cl)cnc32)c1 returned p47phox inh 0, EP2 mod 22, Wee1 degr inh -2, Furin inhibitor 28*, HSV augment inactive and PGE2 EP2 inh 6.
Cc1cccc(Oc2coc3cc(OC(=O)c4cccs4)ccc3c2=O)c1 was read as p47phox inh -9, EP2 mod -11, Wee1 degr inh 11*, Furin inhibitor -10, HSV augment inactive and PGE2 EP2 inh 19.
`Cc1cc2cc(CN(C(=S)NCCCN(C)C)C3CCCC3)c(=O)[nH]c2cc1C` gave EP2 mod -116 and PGE2 EP2 inh 8.
CC1(C)CC(N(Cc2ccccn2)C(=O)c2ccc(Cl)cc2)CC(C)(C)N1 was read as EP2 mod 44 and PGE2 EP2 inh 7.
Cc1cccn2cc(-c3ccc(Cl)cc3)nc12 was read as p47phox inh 2, EP2 mod -16, Wee1 degr inh 2, Furin inhibitor -18, HSV augment inactive and PGE2 EP2 inh 1.
`CCC(=O)Nc1ccc(NC(=O)c2ccc([N+](=O)[O-])o2)cc1` gave EP2 mod -129 and PGE2 EP2 inh 68*.
Screening CCOc1ccccc1N(CC(=O)NCCSc1ccccc1)S(C)(=O)=O returned p47phox inh 0, EP2 mod -10, Wee1 degr inh 9.1*, Furin inhibitor -12, HSV augment inactive and PGE2 EP2 inh 7.
Screening N=c1c(C(N)=O)cc2c(=O)n3ccccc3nc2n1CCCN1CCOCC1 returned EP2 mod -9 and PGE2 EP2 inh 7.
Screening COc1ccc2nc3sc(C(=O)Nc4ccc5c(c4)OCO5)c(N)c3cc2c1 returned EP2 mod -54 and PGE2 EP2 inh 10.
Cc1ccc(C(=O)Nc2cc(Cl)ccc2N2CCCCC2)s1 was read as p47phox inh -7, EP2 mod 62*, Wee1 degr inh -3, Furin inhibitor -6, HSV augment inactive and PGE2 EP2 inh 12.
For O=[N+]([O-])c1cccn2cc(-c3ccc(Br)cc3)nc12 the results were p47phox inh -8, EP2 mod -36, Wee1 degr inh 9.8*, Furin inhibitor -5, HSV augment inactive and PGE2 EP2 inh 6.
Screening CCC1CCCCN1C(=O)c1ccc(C)c(F)c1F (centres undefined) returned EP2 mod 0 and PGE2 EP2 inh 8.
Screening O=c1c2ccccc2sn1-c1cc(S(=O)(=O)N2CCOCC2)ccc1N1CCOCC1 returned p47phox inh 74*, EP2 mod -39, Wee1 degr inh 2, Furin inhibitor -7, HSV augment inactive and PGE2 EP2 inh 11.
COc1ccc(OC)c(-c2[nH]nc3c2C(c2ccc(C(F)(F)F)cc2)C(C#N)=C(N)O3)c1 (centres undefined) was read as EP2 mod 12 and PGE2 EP2 inh 9.
CCn1c(CSc2nc(C)cc(C)n2)nnc1SCC(=O)Nc1ccc(OC)cc1 was read as EP2 mod -11 and PGE2 EP2 inh 7.
Screening CCC(C)C(=O)Nc1ccc([N+](=O)[O-])cc1OC (centres undefined) returned p47phox inh 0, EP2 mod -25, Wee1 degr inh -2, Furin inhibitor -11, HSV augment inactive and PGE2 EP2 inh 7.
Screening Cc1ccc(NS(=O)(=O)c2ccc(NS(=O)(=O)c3cccs3)cc2)cc1Cl returned EP2 mod -5 and PGE2 EP2 inh 8.
Screening COc1ccc(C/C(N)=N/OC(=O)Cc2ccccc2)cc1OC returned p47phox inh 115*, EP2 mod 9, Wee1 degr inh -1, Furin inhibitor -21, HSV augment inactive and PGE2 EP2 inh 4.
Screening Cc1noc(C)c1CSc1nc2[nH]ncc2c(=O)n1-c1ccccc1 returned p47phox inh -9, EP2 mod 31, Wee1 degr inh 0, Furin inhibitor -21, HSV augment inactive and PGE2 EP2 inh 22.
`O=C(O)C[C@H](NC(=O)CP(=O)(O)O)C(=O)O.[NH-][C@@H]1CCCC[C@H]1[NH-].[Pt]` gave EP2 mod 9 and PGE2 EP2 inh 40*.
Screening CCC(C)NC(=O)CC(NS(=O)(=O)c1ccc(NC(C)=O)cc1)C(C)C (centres undefined) returned p47phox inh 1, EP2 mod 13, Wee1 degr inh 9.8*, Furin inhibitor -13, HSV augment inactive and PGE2 EP2 inh 8.
`Fc1ccc(CN(CCCn2ccnc2)Cc2ccccc2F)c(F)c1` gave EP2 mod 51 and PGE2 EP2 inh 4.
`CCN1CCN(Cc2nc3c(c(=O)[nH]c(=O)n3C)n2Cc2ccccc2Cl)CC1` gave Wee1 degr inh 0, Furin inhibitor -12, HSV augment inactive and PGE2 EP2 inh 10.
